Test results as given in PubChem BioAssay (EPA / NIEHS).
Activity calls are given as the source filed them. How the source made its calls: active means hit-call score of the fitted dose curve at least 0.9, where 1 is the maximum; inactive means score below 0.9.

read-out: X-box binding protein 1 (XBP1), XBP1 (gene 7494); assay: LTEA_HepaRG_XBP1: Life Technologies and Expression Analysis (LTEA) Assay for X-box binding protein 1 (XBP1) using HepaRG (AID 2283540); conditions: mRNA level, 48 h; actives raise or lower the signal
Protocol: LTEA_HepaRG is a cell based, multiplexed-readout assay that uses HepaRG, a human liver cell line, with measurements taken at 48 hours after chemical dosing on a 96-well plate.LTEA_HepaRG_XBP1 is one of 102 assay component(s) measured in the LTEA HepaRG cell culture assay. It is a marker of Diseases associated with XBP1 including Major Affective Disorder 7 and Bipolar Disorder.Data from the assay component LTEA_HepaRG_XBP1 was analyzed into 1 endpoint. This assay endpoint, LTEA_HepaRG_XBP1, was analyzed with bidirectional fitting relative to DMSO as the negative control and baseline of activity. Using a type of inducible reporter, measures of mRNA induction for gain or loss-of-signal activity can be used to understand regulation of transcription factor activity. To generalize the intended target to other relatable targets, this assay endpoint is annotated to the dna binding intended target family, where the subfamily is basic leucine zipper.
A total of 1060 chemcials from the ToxCast library were tested in eight-point concentration-response experiments. Cell culture and cytotoxicity assays were conducted at Thermo Fisher Scientific's Custom Services facility (Madison, WI). A single lot of human HepaRG cells (Thermo Fisher Scientific, Frederick, MD) was used for the cell culture experiments. 96-well format collagen type I coated plates of human HepaRG cells were prepared using established methods. Briefly, cryopreserved HepaRG cells were thawed, plated at a density of approximately 100,000 cells/well in HepaRG Thaw, Plate, and General Purpose media (HPRG770, Thermo Fisher Scientific), and incubated for 48 hours. 0.5% DMSO was selected as vehicle control to balance the requisite need of DMSO in HepaRG cultures to maintain differentiation (for example, baseline metabolism, proportions of hepatocytes vs. cholangiocytes), while enabling further hepatic receptor pathway activation (for example, PXR and CAR) in response to chemical exposure. 48 hours after plating, the culture medium was replaced with HepaRG Serum-Free Incudtion Media. Cells were exposed to each test chemical in duplicate and maintained in CO2 incubators for another 48 hours. Chemical plates were thawed to room temperature and 200x concentrations of treatment groups were prepared. 8-point conentration-reponse curves were made with the highest exposure at 100 uM, followed by half-log dilutions, all in 0.5% DMSO. Each test plate contained variouse controls, induction positive controls (1mM phenobarbital), cytotoxicity positive controls ([…] aflatoxin B1), vehicle controls (0.5% DMSO), and total lysis controls (0.5% DMSO). Cell morphology images were taken using an Essen IncuCyte FLR automated microscope, with six 96-well plates imaged in about 24 minutes. Images were captured and exported and JPEG files. Spent culture media was transfered to black-well plates for the LDH assay, and remaining media was sorted at -80 C for later use. Cells were treated with RLT buffer and frozen until shipped for gene expression analysis. Total RNA was isolated from the cell suspension in 75 uL of Buffer RLT (Qiagen, Germantown, MD 20874) by Quintiles/Expression Analysis (Durham, NC) using a custom isolation procedure. Total RNA from each plate well was transferred to a preamplification plate. Fluidigm's 96.96 Dynamic ArrayTM (Fluidigm, Amsterdam, the Netherlands) technology was used for gene expression analyses by quantitative reverse transcription polymerase chain reaction (qRT-PCR, performed by Quintiles/Expression Analysis, Durham, NC)89. Standard TaqManTM Assays (Applied Biosystems/ThermoFisher Scientific, Foster City, CA) were used to assess the expression of 93 genes selected based on their selectivity and sensitivity to important hepatic receptors known to be modulated by environmental chemicals; importance in human hepatocyte functionality; and hepatotoxicity. […]

Compound	outcome	AC50
O=C(Nc1ccccc1-c1ccc(Cl)cc1)c1cccnc1Cl	inactive	–
COCc1cnc(C2=NC(C)(C(C)C)C(=O)N2)c(C(=O)O)c1 (stereo not given)	inactive	–
CS(=O)(=O)c1cc(C(F)(F)F)ccc1C(=O)c1cnoc1C1CC1	inactive	–
CC(C)C1(C)N=C(c2ncccc2C(=O)O)NC1=O (stereo not given)	inactive	–
CCSC(=O)N1CCCCCC1	inactive	–
CCN(CC)C(=O)C(C)Oc1cccc2ccccc12 (stereo not given)	–	50 µM (active)
CC1(C)CCC(=Cc2ccc(Cl)cc2)C1(O)Cn1cncn1 (stereo not given)	inactive	–
Nc1c(Cl)c(Cl)nc(C(=O)O)c1Cl	inactive	–
CNC(=O)Oc1cccc2ccccc12	inactive	–
OC(c1ccc(Cl)cc1)(c1ccc(Cl)cc1)C(Cl)(Cl)Cl	–	82.1 µM (active)
Cc1ccc(N=CN(C)C=Nc2ccc(C)cc2C)c(C)c1	inactive	–
Nc1cnn(-c2ccccc2)c(=O)c1Cl	inactive	–
CCOC(=O)C(C)OC(=O)c1cc(Oc2ccc(C(F)(F)F)cc2Cl)ccc1[N+](=O)[O-] (stereo not given)	inactive	–
CCCCC(C#N)(Cn1cncn1)c1ccc(Cl)cc1 (stereo not given)	inactive	–
CC(C)N1C(=O)N(c2ccccc2)CSC1=NC(C)(C)C	inactive	–
CN=C=S	–	17.3 µM (active)
COCC(=O)N(c1c(C)cccc1C)C(C)C(=O)OC (stereo not given)	inactive	–
CC(C)Nc1nc(Cl)nc(NC(C)C)n1	inactive	–
Cn1c(-c2ccccc2)cc(-c2ccccc2)[n+]1C	inactive	–
COC(=O)NS(=O)(=O)c1ccc(N)cc1	inactive	–

Compound	outcome	AC50
C=CCOC(=O)C(C)(C)OC(=O)c1cc(-n2c(=O)cc(C(F)(F)F)n(C)c2=O)ccc1Cl	inactive	–
O=C(O)c1c(Cl)ccc2cc(Cl)cnc12	inactive	–
Cc1cc(C)nc(Nc2ccccc2)n1	inactive	–
CCOc1nc(C(Cl)(Cl)Cl)ns1	–	0.83 µM (active)
CC(C)N1C(=O)c2ccccc2NS1(=O)=O	inactive	–
COc1cc(OC)nc(NC(=O)NS(=O)(=O)c2ncccc2OCC(F)(F)F)n1	inactive	–
CCOP(=O)(OCC)Oc1nc(Cl)c(Cl)cc1Cl	–	83.1 µM (active)
CCCCC(O)(Cn1cncn1)c1ccc(Cl)cc1Cl (stereo not given)	inactive	–
CCCC(=NOCC)C1=C(O)CC(CC(C)SCC)CC1=O (stereo not given)	inactive	–
Clc1cccc(C(Cl)(Cl)Cl)n1	inactive	–
O=P(O)(O)CCCl	inactive	–
Cc1nc(N(C)C)nc(OC(=O)N(C)C)c1C	inactive	–
Nc1c(Cl)c(F)nc(OCC(=O)O)c1Cl	inactive	–
CNC(=O)N(C)c1nnc(C(C)(C)C)s1	inactive	–
CC(C)(C)C(=O)C(Oc1ccc(Cl)cc1)n1cncn1 (stereo not given)	inactive	–
CN/C(=N\[N+](=O)[O-])NCc1cnc(Cl)s1	inactive	–
COC(=O)NC(=S)Nc1ccccc1NC(=S)NC(=O)OC	inactive	–
CC1(C)CON(Cc2ccccc2Cl)C1=O	inactive	–
COP(=O)(OC)O/C(C)=C/C(=O)N(C)C	inactive	–
CCC(C)n1c(=O)[nH]c(C)c(Br)c1=O (stereo not given)	–	30.5 µM (active)
